The source of these data is article PMC12136788.

Sequences and labels used below:
T1: UNK ZnF1-6 (called full-length) (human, UniProt Q9C0B0 30-357)
T1 sequence: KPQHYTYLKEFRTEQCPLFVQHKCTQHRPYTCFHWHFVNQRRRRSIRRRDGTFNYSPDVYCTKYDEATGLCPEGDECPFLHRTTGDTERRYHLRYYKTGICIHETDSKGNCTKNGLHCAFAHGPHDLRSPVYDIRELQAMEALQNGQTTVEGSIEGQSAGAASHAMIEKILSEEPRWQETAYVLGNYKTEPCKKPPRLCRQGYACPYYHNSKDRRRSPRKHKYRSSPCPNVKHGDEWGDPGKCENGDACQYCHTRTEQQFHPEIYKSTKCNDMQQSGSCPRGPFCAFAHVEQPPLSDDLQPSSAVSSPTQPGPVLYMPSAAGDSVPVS

B1: chrX:133301433:133301604:-|3pUTR|ENSG00000076716|msi1|total|mutant (ssRNA)
RNA: GGGAGUUCUACAGUCCGACGAUCUUGUUUUUCUUGGGGGAUGGGGUGGGGUGGGAGCCGGCCGAGCUGAGAAUACUACAUCUCCGUGGUGACCUUCCGCCACGUGGGUGAAGUGGCAAAGGCCAUGGCCAUAUCUGUUGUCCCCAACAGAGGAUUGAGCAUCA
B2: chr21:44851366:44851434:-|CDS_3pUTR|ENSG00000183255|msi1_unk|total|mutant (ssRNA)
RNA: GGGAGUUCUACAGUCCGACGAUCAGGACAGUCCUCUCGUCUUGCAGACUGGUGACCUUCUAUUCCCUGUUCAUCUCUGUUUCCCGAUUCCGUCACUUGAAAUAAGAAAUCUUUGGGGUUUGGGCUUUUUUAUACUCUUCUCAGCAACAGAGGAUUGAGCAUCA
B3: ENSG00000142192:stop:overlap|stop_codon|ENSG00000142192|stop_codon|NA|stop_codon (ssRNA)
RNA: GGGAGUUCUACAGUCCGACGAUCAGAUGCAGCAGAACGGCUACGAAAAUCCAACCUACAAGUUCUUUGAGCAGAUGCAGAACUAGACCCCCGCCACAGCAGCCUCUGAAGUUGGACAGCAAAACCAUUGCUUCACUACCCAUCCAACAGAGGAUUGAGCAUCA
B4: chr1:13115521:13116400:-|CDS|ENSG00000275774|control|control|control (ssRNA)
RNA: GGGAGUUCUACAGUCCGACGAUCGAACAGAGCAAACAAGAGGUAGAGGUGAAAAAUGCUAAGUCAGAAGAGGAGCAGAGCAGUAGCUCCAUGAAGAAAGAUGAGACUCAUGUAAAGAUGGAGUCUGAGGGGGGUGCAGAAGACCAACAGAGGAUUGAGCAUCA
B5: ENSG00000070961:be:win_5251|3pUTR|ENSG00000070961|bound_else_gene|NA|bound_elsewhere_windowed (ssRNA)
RNA: GGGAGUUCUACAGUCCGACGAUCUGGAUUCUUUAGCUCUCUUUUUCUUUCCUUCAUCUACCUUCUUCUCUUUUUUGCCUCUGUCUUUACCCUUUAGAAACUGGCAUGUGUUAGGGCCCAGAUUUCACCAGAUACACAAUCCUCCAACAGAGGAUUGAGCAUCA
B6: ENSG00000198589:be:win_6101|CDS|ENSG00000198589|bound_else_gene|NA|bound_elsewhere_windowed (ssRNA)
RNA: GGGAGUUCUACAGUCCGACGAUCUAGGAAAUCAGAACUCAGAAAACGAGAUCCUCCUGGAAGGCGAUGAUGAUACUCUGUCAUCCGUGGAUGAGAAAGAUUUAGAGAAUCUUGCCGGUCCUGUUAGCCUGAGCACACCAGCUCCAACAGAGGAUUGAGCAUCA
B7: ENSG00000227500:stop:overlap|stop_codon|ENSG00000227500|stop_codon|NA|stop_codon (ssRNA)
RNA: GGGAGUUCUACAGUCCGACGAUCGCAACAGCCUGCCCGAGUACCCCACUGUGCCCAGCUACCCGGGCAGUGGCCAGUGGCCUUAGAGGGAGCCUGCCCUGCCCCCACCGCCCACCACCUCCUCCCCUUCAUUCCUGCUGCUACCAACAGAGGAUUGAGCAUCA
B8: chr19:57593639:57593745:+|3pUTR|ENSG00000171649|unk|FALSE|unique (ssRNA)
RNA: GGGAGUUCUACAGUCCGACGAUCUGAACCUUCUUAUUUCUCUACAUUCUUGCCAUACUUGGUAUGGUUAGUCUUUUUAAUUUUAGUUGUUUUAAUAGCUGUAUAAUAGCAUCUGUCUGUGAUUUUAUUGCAUUUUUCUGGUAUCAACAGAGGAUUGAGCAUCA
B9: chr19:57593639:57593745:+|3pUTR|ENSG00000171649|unk|total|mutant (ssRNA)
RNA: B8 RNA with U68C, A69C, U83C, A84C, U95C, A96C, U106C, A107C
B10: chr2:171983412:171983537:+|3pUTR|ENSG00000128708|unk|FALSE|unique (ssRNA)
RNA: GGGAGUUCUACAGUCCGACGAUCUGAUGACUUUAAUUUUAAAAUCUUGUGACAUUUUGCUUAUACUAAAAGUUAUCUAUCUUUAGUUGAAUAUUUUCUUUUGGAGAGAUUGUAUAUUUUAAAAUACUGUUUAGAGUUUAUGAGCAACAGAGGAUUGAGCAUCA
B11: chr2:216672374:216672548:-|3pUTR|ENSG00000115461|msi1|total|mutant (ssRNA)
RNA: GGGAGUUCUACAGUCCGACGAUCUUUUUCUUUUUUUUUUUGAAGACAGCAAUAACCACAGUACAUAUUACUGCCGUUCUCUACCGUUUUACAUACAUUCAUACCAUAACUCUGUUCUCUCCUCUUUUUUGUUUUCAACUUUAACAACAGAGGAUUGAGCAUCA
B12: chr2:216672374:216672548:-|3pUTR|ENSG00000115461|msi1|FALSE|unique (ssRNA)
RNA: B11 RNA with C73U, C74A, C83U, C84A
B13: chr20:3963869:3963970:-|CDS|ENSG00000101236|unk|total|mutant (ssRNA)
RNA: GGGAGUUCUACAGUCCGACGAUCAAUCUGCCUCUCAACAUAUAUAUUGUGGUUUUUGGUACUGCUAUAUUUGUCUUCAUCCUCCGUUUACUCUUCUGUUGCUACUUGAUCCGGUAACCAAUUUUCAUUCUAUGUUACUUCAAACAACAGAGGAUUGAGCAUCA
B14: chr8:73046310:73046411:+|3pUTR|ENSG00000147601|msi1|FALSE|unique (ssRNA)
RNA: GGGAGUUCUACAGUCCGACGAUCUUGUAUUCUUUAAGAACCUUAUUUUGAUAAAAUGUAAAUUUGUUGAACCCUGCCACAUUUAGUAUCCCCACCCCCAAAUCCUGUUCCAAUGAAAAAAUUAAAACCUGAUACGAAAAAAAACAACAGAGGAUUGAGCAUCA
B15: chr2:96301550:96301651:-|CDS|ENSG00000144028|msi1|FALSE|unique (ssRNA)
RNA: GGGAGUUCUACAGUCCGACGAUCAAGGCGAAAGGAGAUUGACCUGCUGCUGGGUCAAACAGAUGAUACCAGAUACCAUGUGCUAGUGAACCUGGGCAAAAAGAUCACAGACUAUGGUGGAGAUAAGGAAAUCCAAAAUAUGGGCAACAGAGGAUUGAGCAUCA
B16: chr7:76302746:76302847:+|CDS|ENSG00000106211|unk|total|mutant (ssRNA)
RNA: GGGAGUUCUACAGUCCGACGAUCGUCCCCUUCUCGCUCCUGCGGGGCCCCAGCUGGGACCCCUUCCGCGACUGGUACCCGCACCGCCGCCUCUUCGACCAGGCCUUCGGGCUGCCCCGGCUGCCGGAGGAGUGGUCGCAGUGGCAACAGAGGAUUGAGCAUCA
B17: chr7:56101660:56101848:-|3pUTR|ENSG00000106153|msi1|total|mutant (ssRNA)
RNA: GGGAGUUCUACAGUCCGACGAUCUGGAGAGAUGGAAAAUCAGCUCUCAUAACUAAGUUAAUUCCGUAUAAAAACCGAAUUGACCGUGAGGGUAUAAAGUGUAACCAUCAGUUAAACCUCUCCUGUCAUUCCUGGCUUCCUUGCCAACAGAGGAUUGAGCAUCA
B18: chr11:2928445:2928542:-|3pUTR|ENSG00000181649|msi1_unk|FALSE|overlapping (ssRNA)
RNA: GGGAGUUCUACAGUCCGACGAUCAUUGGACUAUCUAAUAUCUAUGUAUUUAUUUCGCUGGUUCUUUGUAGUCACAUAUUUUAUAGUCUUAAUAUCUUGUUUUUGCAUCACUGUGCCCAUUGCAAAUAAAUCACUUGGCCAGUUCAACAGAGGAUUGAGCAUCA
B19: ENSG00000070961:be:win_1401|CDS|ENSG00000070961|bound_else_gene|NA|bound_elsewhere_windowed (ssRNA)
RNA: GGGAGUUCUACAGUCCGACGAUCAAAUGCUACAGCUAUUUGUUCAGAUAAAACAGGAACUUUGACAAUGAACAGAAUGACAGUCGUUCAAGCUUACAUAAAUGAAAAACAUUAUAAAAAGGUUCCUGAACCAGAAGCUAUUCCCAACAGAGGAUUGAGCAUCA
B20: chr1:52238154:52238269:+|CDS|ENSG00000157077|unk|total|mutant (ssRNA)
RNA: GGGAGUUCUACAGUCCGACGAUCUCUGACCGUCCCGCCAGUGUCUGUUCCCCUUCACAAUUAAAGGAUGACGGAAGUACCGGCCGAGACCCCUCCAUGUCUGCGAUUACAAGUUUAACGGUUGAUUCAGUAAUCUCAUCCCAGCAACAGAGGAUUGAGCAUCA
B21: chr2:88557131:88557241:-|3pUTR|ENSG00000172071|msi1|total|mutant (ssRNA)
RNA: GGGAGUUCUACAGUCCGACGAUCGAGGACAAGCCGCACAAACUGUAUAACGGUUUAUGUCCGCCGUUUUACCGUCCUAUUUGCCGCAUUCAACCGCUUUAUUCCUCCGAUGGUUCCCGGGUGGGUUUACAGCUUUUUGUACUUCAACAGAGGAUUGAGCAUCA
B22: chr5:43486917:43487111:-|CDS|ENSG00000172244|control|control|control (ssRNA)
RNA: GGGAGUUCUACAGUCCGACGAUCUUAUAAACCAGGAUCUUCAGAAACCUUGCUAGGAGAAGUUAAUGAAAAUAGAGUAUCAAUAGCAUUGAAAAAAACCUCUGAAAUCCUUCACGAUAUUGACUGUCUUCUAUCAAACUCUAACAACAGAGGAUUGAGCAUCA
B23: chr8:65707876:65707977:+|CDS|ENSG00000066855|unk|FALSE|unique (ssRNA)
RNA: GGGAGUUCUACAGUCCGACGAUCCCUGCUGCCCUCAUAGCAGAGGCUCUGAAAAAGAAAUUUGCUUAUCGGUAUCGAAGUGAUAGCCAAGAUGAAGUUGAAAAAGGAAUUCCAAAGUCUGAAUCAGAGGCCACCUCAGAGAGACAACAGAGGAUUGAGCAUCA
B24: chr10:30820206:30820444:-|three_prime_utr|ENSG00000183621|control|control|control (ssRNA)
RNA: GGGAGUUCUACAGUCCGACGAUCCUUAUCUAAUCUCCAAAUGAAGAAUGGGCCCAUCUGACAUAUCCUAUGAGCACAAAGCUUAGGGGACUCUUCACCGAAACCUAGACAAAUAUUUGAAUGCAUUUUUUUUUUUUUUUUUUGCAACAGAGGAUUGAGCAUCA
B25: ENSG00000112365:stop:overlap|stop_codon|ENSG00000112365|stop_codon|NA|stop_codon (ssRNA)
RNA: GGGAGUUCUACAGUCCGACGAUCUCUACACACUGGCAAGAAGCCUUUCUCCUGCCCUGAGUGUAACUUACAGUUUGCUCGCUUAGACAACUUGAAGGCUCACUUGAAAAUUCAUAGCAAGGAGAAGCAUGCUUCAGAUGCCAGCAACAGAGGAUUGAGCAUCA
B26: ENSG00000107863:be:win_3701|CDS|ENSG00000107863|bound_else_gene|NA|bound_elsewhere_windowed (ssRNA)
RNA: GGGAGUUCUACAGUCCGACGAUCUCUUCACAAAUGAUAAAUAUGCUGAUUUUAUUGAAGCCAAUCGUAAAGAAGAUCCUCUAGAUCGUCUGAAAACAUUAAAAAGACUAAUUCACGAUUUGCCUGAACAUCAUUAUGAAACACCAACAGAGGAUUGAGCAUCA
B27: ENSG00000066933:stop:overlap|stop_codon|ENSG00000066933|stop_codon|NA|stop_codon (ssRNA)
RNA: GGGAGUUCUACAGUCCGACGAUCAUAGCUCAGAGAAUUUGAAUAUGGAGUCUGAAUAUGCUAUCUCUGAGAAAUCAGAAGCUUAGCCCUUAGCUCCCUGAAGACAGCUGGCAAGUCUGAACCUUCCAGCAAGUUGCGAAAGCACAACAGAGGAUUGAGCAUCA

Residue numbers refer to the chain shown, from its start. In all, about 5,800 sequences were measured (“enrichment r”: median about 0.68, highest 2% from about 11 on). Shown is part of a subset that was picked to be rich in the highest values.

The test concerns the target T1, UNK ZnF1-6 (called full-length). As to the kind of experiment: nsRBNS (natural sequence RNA bind-n-seq); RBNS binding buffer (assumed for nsRBNS): 25 mM Tris pH 7.5, 150 mM KCl, 3 mM MgCl2, 0.01% Triton X-100, 500 ug/ml BSA, 20 U/ml SUPERase-In, 4 C; UNK is unkempt and MSI1 is Musashi-1; names of the RNAs are library labels; protein concentration not given here; high values mean tight binding.
Regarding B1, the binding signal was 1.2 enrichment R.
Turning to B2, the binding signal came to 0.43 enrichment R.
Regarding B3, the binding signal came to 0.618 enrichment R.
Turning to B4, the binding signal is 0.882 enrichment R.
Molecule B5 yielded a binding signal of 1.45 enrichment R.
B6 displayed a binding signal of 0.619 enrichment R.
Regarding B7, the binding signal was determined as 0.868 enrichment R.
In the case of B8 it was 122 enrichment R; in that of B9, 1.21 enrichment R; in that of B10, 4.24 enrichment R.
Consider B11, for which the binding signal stood at 1.89 enrichment R.
As to B12, the binding signal is 12.2 enrichment R.
In turn, B13 had a binding signal of 0.575 enrichment R.
The molecule B14 displayed a binding signal of 2.26 enrichment R.
In turn, B15 yielded a binding signal of 0.578 enrichment R.
B16: the binding signal is 2.16 enrichment R.
In turn, B17 displayed a binding signal of 0.253 enrichment R.
The molecule B18 came in with a binding signal of 5.74 enrichment R.
In the case of B19 it was 0.274 enrichment R; in that of B20, 0.482 enrichment R; in that of B21, 0.471 enrichment R.
The value for B22 was 0.69 enrichment R.
In the case of B23 it was 0.424 enrichment R; in that of B24, 27.7 enrichment R.
With B25, the binding signal was found to be 0.948 enrichment R.
The value for B26 was 0.382 enrichment R; that for B27 was 15.4 enrichment R.
